The whole screen tested about 4,900 compounds, of which about 2,000 (41%) were called active.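 Rule for the calls: active = thallium signal drop beyond 5 SD of the untreated control mean, on both duplicate plates; inactive = the rest.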 So high a share suggests a set chosen from earlier hits. A selection follows.
Assay: thallium flux in non-induced HEK293 cells, confirmation, counter-screen for KCNK9 inhibitor project, cell-based, second counter screen, non-induced KCNK9-HEK293 (AID 492997);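 for inhibition: plate controls were buffer only IC0 wells for no effect and SID17386958 at its maximal inhibitory level for full effect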
Details: non-induced KCNK9-HEK293, FluxOR thallium flux, at 10 µM; hits give high values

Compound	inhibition
CC(C)(C)c1ccc(CN2C(=O)CN=C(c3ccccc3)c3ccccc32)cc1	50% (active)
CC(C)n1c(=O)c(C=Nc2ccc(Br)cc2)c(O)n(Cc2ccco2)c1=O	inactive
CCCCCCN=C(CC)c1c(O)n(CCCC)c(=O)[nH]c1=O	32% (active)
CCOC(=O)C1SC2(C(F)(F)C(F)F)CC1(O)c1c(c(OC)c3occc3c1OC)O2 (stereo unspecified)	inactive
CC(C)(C)c1ccc(OC(=O)N2CCCCC2)cc1	inactive
CCCCCCCCCCCCn1ccc(=N)cc1	29.5% (active)

From PubChem BioAssay AID492997 (Johns Hopkins Ion Channel Center, 2010)
